The source of these data is PubChem BioAssay (NCATS).

Inconclusive results are not listed. Unmarked numbers belong to inactive results. The source made the active and inactive calls. Calls come from the whole dose curve; as a rule, active = well fitted inhibition curve with a large enough effect; inconclusive = small, poorly fitted or top-dose-only effect; inactive = flat fitted curve, though single readings scatter.
% is set by controls: 0 for no effect and ±100 for the full control effect.

Chain of Glutathione peroxidase 1 (Homo sapiens) (P07203 whole entry, looked up): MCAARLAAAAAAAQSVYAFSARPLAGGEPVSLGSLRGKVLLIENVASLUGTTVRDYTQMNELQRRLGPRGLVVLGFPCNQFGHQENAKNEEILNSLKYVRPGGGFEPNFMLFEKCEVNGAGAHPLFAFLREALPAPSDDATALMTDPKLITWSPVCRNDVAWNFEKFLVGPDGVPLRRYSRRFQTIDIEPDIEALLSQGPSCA

The assay addresses Glutathione peroxidase 1 (Homo sapiens) (UniProt P07203). Briefly: Primary qHTS Assay for Inhibitors of Recombinant Selenoprotein Glutathione Peroxidase 1 (GPX1) (AID 1845191). Note: nearly all actives have a fitted effect of over 65% in size. Conditions: recombinant GPX1, GR-coupled NADPH fluorescence, 15 min; series mostly up to 48.8 µM; activity, negative = inhibition: at the top concentration. Put shortly:
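GR-coupled readout: NADPH consumption tracked by fluorescence, ex 340/em 450 nm, at t=0 and after 15 min at RT. Final mix 10 nM GPX1, 1 mM GSH, 0.5 mM CHP, 0.5 mM NADPH, 100 nM GR, 0.01% BSA, following 30 min enzyme–compound preincubation.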
A general note: In qHTS, concentration-response curves come from the screen itself.
For the compound `COC1C2=C(COC2=O)C2(C)CCCC(C)(CO)C2C1OC(=O)c1ccccc1` (stereo not drawn), the “activity, negative = inhibition” value is 4.23% [at 27.7 µM].

Consider `CC[N+](CC)(CC)CCC(O)(c1ccccc1)C1CCCCC1` (stereo not drawn), for which the result was inactive.

As to `CC(Oc1ccccc1)C(=O)N[C@@H]1C(=O)N2[C@@H]1SC(C)(C)[C@@H]2C(=O)O` (stereo partly drawn), the “activity, negative = inhibition” value is 4.45%.

As for `Cc1cc(C(=O)NNCc2ccccc2)no1`, the “outcome” value was “inactive [at 98.3 µM]”.

Regarding `CC(C)CC(=O)OC[C@H]1O[C@@](COC(=O)CC(C)C)(O[C@H]2O[C@H](CO)[C@@H](O)[C@H](O)[C@H]2O)[C@@H](OC(=O)CC(C)C)[C@@H]1OC(=O)CC(C)C`, the “outcome” value was “inactive [at 15.3 µM]”.

Turning to `CC(=O)Oc1c(C)cc(OCC(O)CNC(C)C)c(C)c1C` (stereo not drawn), the “outcome” value is “inactive [at 98.3 µM]”.

Regarding `CCCCCCCCCCCC[n+]1ccc2ccccc2c1`, the “activity, negative = inhibition” value was -15.1%.

In the case of `Cn1c(=O)c2nc(/C=C/c3cccc(Cl)c3)n(C)c2n(C)c1=O`, the “activity, negative = inhibition” value was -8.55% [at 98.3 µM].

Consider `CCC/C=C/C(=O)O[C@H]1CC(C)(C)CC2[C@]13[C@H](O)O[C@@]21CCC2[C@@]4(C)CC[C@H](O[C@@H]5O[C@H](C(=O)O)[C@@H](O)[C@H](O[C@@H]6O[C@H](CO)[C@H](O)[C@H](O)[C@H]6O[C@@H]6O[C@@H](C)[C@H](O)[C@@H](O)[C@H]6O[C@@H]6OC[C@](O)(CO)[C@H]6O)[C@H]5O[C@@H]5O[C@H](CO)[C@H](O)[C@H](O)[C@H]5O)C(C)(C)C4CC[C@@]2(C)[C@]1(C)C[C@H]3OC(C)=O` (stereo partly drawn), for which the outcome was “inactive [at 9.52 µM]”.

Take `Nc1ncnc2c1ncn2[C@@H]1O[C@H](COP(=O)(O)OP(=O)(O)OP(=O)(O)O)[C@@H](O)[C@H]1O`: the outcome was “inactive [at 0.4 µM]”.

As to `CC[C@@H](C(=O)[C@@H](C)[C@@H](O)[C@H](C)CCc1ccc(C)c(O)c1C(=O)O)[C@H]1O[C@](CC)([C@H]2CC[C@](O)(CC)[C@H](C)O2)C[C@@H]1C`, the “activity, negative = inhibition” value was -31.6%.

Take `CC(=O)OCC(=O)[C@@]12OC3(CCCC3)O[C@@H]1C[C@H]1[C@@H]3CCC4=CC(=O)C=C[C@]4(C)[C@@]3(F)[C@@H](O)C[C@@]12C`: the “activity, negative = inhibition” value is 1.06%.

Turning to `CC(C)(C)C(=O)OCOC(=O)[C@@H]1N2C(=O)[C@@H](N=CN3CCCCCC3)[C@H]2SC1(C)C`, the result was inactive.

Consider `COc1ccc(C[C@H](N)C(=O)N[C@H]2[C@@H](O)[C@H](n3cnc4c(N(C)C)ncnc43)O[C@@H]2CO)cc1`, for which the Potency result was “inactive”.

`COc1cc(/C=C/C(=O)OC2CC(OC(C)=O)C(OC(C)=O)C3C2CCC2C(=O)OC(c4ccoc4)CC23C)ccc1O[C@@H]1O[C@H](CO)[C@@H](O)[C@H](O)[C@H]1O` (stereo partly drawn): the “outcome” value was “inactive [at 15.3 µM]”.

As to `COc1ccc2c3c1O[C@H]1C[C@@H](O)C=C[C@@]31CCN(C)C2`, the Potency entry is “inactive”.

In the case of `C[C@@H]1[C@H](O)[C@@H](C)/C=C/C=C\C=C\C=C\C=C\C=C\C=C\[C@H](O[C@@H]2O[C@H](C)[C@@H](O)[C@H](N)[C@@H]2O)C[C@@H]2O[C@](O)(C[C@@H](O)C[C@@H](O)[C@H](O)CC[C@@H](O)C[C@@H](O)CC(=O)O[C@H]1C)C[C@H](O)[C@H]2C(=O)O` (stereo in doubt), the “activity, negative = inhibition” value was -16%.

With `Cc1ncc([N+](=O)[O-])n1CC(O)CN1CCOCC1` (stereo not drawn), the “activity, negative = inhibition” value is 0.825%.

Turning to `Cc1cc(O)cc(Oc2cc(C)c(C(=O)O)c(O)c2)c1`, the “activity, negative = inhibition” value is -6.78%.

In the case of `COc1ccc([C@H]2Cc3cccc(O)c3C(=O)O2)cc1`, the outcome was inactive.

As to `CC(=O)c1c(C)cc(O[C@@H]2O[C@H](CO)[C@@H](O)[C@H](O)[C@H]2O)cc1O`, the “activity, negative = inhibition” value is 4.31% [at 27.7 µM].

As for `CC(C)(C)c1cc(CN2CCN(CC(O)c3ccc(Cl)cc3)CC2)cc(C(C)(C)C)c1O` (stereo not drawn), the “activity, negative = inhibition” value is -17.8%.

As to `CC[N+](C)(C)Cc1ccccc1Br`, the “activity, negative = inhibition” value was -7.53%.

For the compound `O=C1C[C@@H](c2ccc(O)cc2)Oc2cc(O)ccc21`, the “activity, negative = inhibition” value is 2.31%.

With `COC(=O)CCC(=O)CN`, the “activity, negative = inhibition” value was 2.96%.

Take `CC1(C)S[C@@H]2[C@H](NC(=O)C(C(=O)O)c3ccsc3)C(=O)N2[C@H]1C(=O)O` (stereo partly drawn): the result was inactive.

In the case of `CC1=C2C(=O)C=C(CO)[C@@H]2[C@H]2OC(=O)[C@H](C)[C@@H]2[C@@H](O)C1`, the “activity, negative = inhibition” value is -9.08%.

With `C=C1CC[C@@H]2[C@](C)(CO)[C@H](O)CC[C@@]2(C)[C@@H]1C/C=C1/C(=O)OC[C@H]1O`, the “activity, negative = inhibition” value is 3.34%.

As for `C=C1CCC2C(OC(=O)C2(O)COC(C)=O)C2C(=C)C(O)CC12` (stereo not drawn), the “outcome” value was “inactive [at 27.7 µM]”.

`O=C(O)c1cc(O)c2c(c1)[O][Bi][O]2`: the outcome was “inactive [at 0.4 µM]”.

On to `C1CCN2CC3C[C@@H](CN4CCCC[C@@H]34)[C@H]2C1`, for which the “activity, negative = inhibition” value is -1.92%.

For `Cc1cc(/C=C/c2ccc3cc(N(C)C)ccc3[n+]2C)c(C)n1-c1ccccc1`, the “activity, negative = inhibition” value is -26%.

Consider `CC1(C)O[C@@H]2C[C@H]3[C@@H]4CCC5=CC(=O)C=C[C@]5(C)[C@H]4[C@@H](O)C[C@]3(C)[C@]2(C(=O)CO)O1`, for which the outcome was inactive.

Take `CC(=O)Oc1cc(C)c(OC(C)=O)c2ccccc12`: the “outcome” value is “inactive [at 98.3 µM]”.

With `COc1c2c(c(C)c3c1C(=O)OC3)OC1(C)CC(O)C3(O)C(C)(C)OC(=O)CCC3(C)C1C2` (stereo not drawn), the “outcome” value is “inactive [at 27.7 µM]”.

As to `CO[C@H](C(=O)[C@@H](O)[C@@H](C)O)C1Cc2cc3cc(O[C@H]4C[C@@H](O[C@H]5C[C@@H](O)[C@H](O)[C@@H](C)O5)[C@@H](O)[C@@H](C)O4)c(C)c(O)c3c(O)c2C(=O)[C@H]1O[C@H]1C[C@@H](O[C@H]2C[C@@H](O[C@H]3C[C@](C)(O)[C@H](O)[C@@H](C)O3)[C@H](O)[C@@H](C)O2)[C@H](O)[C@@H](C)O1` (stereo partly drawn), the “activity, negative = inhibition” value was 4.52%.

Regarding `COC(=O)C1=C(C#N)NC(C)=C(C(=O)OC(C)C)C1c1cccc([N+](=O)[O-])c1` (stereo not drawn), the “activity, negative = inhibition” value is -12.6%.

Regarding `NCCOCCOCCNC(=O)Cc1ccc(Nc2nc(NCc3ccc(F)cc3)nc(NCC3CCCCC3)n2)cc1`, the “activity, negative = inhibition” value was -7.36%.
